Values joined by “and” are separate entries in the source; they are usually repeats but may differ in a detail not shown here. Equal values may be shown once. Active and inactive are the calls of the source. Unless noted, the call rests on the fitted dose curve; in most records, active means well fitted curve in the direction sought with a large enough effect in the repeat runs; inconclusive means weak or mixed curves; inactive means no such curve, though single readings can be large; an effect the other way counts as inactive or inconclusive.
Assays:
[1] = qHTS assay for small molecule agonists of the p53 signaling pathway (AID 651631; calls by dose curve; further: nearly all actives have a fitted effect of over 15% in size; further: potency means the concentration at half of the fitted maximal effect)
How it was run: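 Readout was fluorescence from the LiveBLAzer FRET substrate, applied for 2 h at room temperature after 16 h compound exposure at 37 °C. Cells were the p53RE-bla HCT-116 line, with beta-lactamase driven by p53 response elements.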

[2] = qHTS assay for small molecules that induce genotoxicity in human embryonic kidney cells expressing luciferase-tagged ATAD5 (AID 651632); further: nearly all actives have a fitted effect of over 15% in size; further: potency means the concentration at half of the fitted maximal effect
How it was run: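 ATAD5-luc HEK293T, 2,000 cells/well; cpd or DMSO pin-transferred; 16 hr, 37C/5% CO2; Amplite 30 min RT; luminescence.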

[3] = qHTS assay for small molecule agonists of the p53 signaling pathway - cell viability (AID 651633; calls by dose curve; further: nearly all actives have a fitted effect of over 30% in size; further: potency means the concentration at half of the fitted maximal effect)
How it was run: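 p53RE-bla cells, seeded at 4,000 per well and rested 5 h at 37 C/5% CO2, received compounds in DMSO for 16 h at 37 C. CellTiter-Glo was then added, and luminescence was read after 30 min at room temperature to gauge cytotoxicity.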

[4] = qHTS assay for small molecules that induce genotoxicity in human embryonic kidney cells expressing luciferase-tagged ATAD5 - cell viability (AID 651634; calls by dose curve; further: nearly all actives have a fitted effect of over 25% in size; further: potency means the concentration at half of the fitted maximal effect)
How it was run: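 Fluorescence from CellTiter-Fluor, reporting protease activity within live cells, served as the viability read-out. HEK293T cells carrying luciferase-tagged ATAD5 had been treated with compound for 15.5 hr at 37C.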

[5] = qHTS assay for small molecule disruptors of the mitochondrial membrane potential - cell viability (AID 720634; calls by dose curve; further: nearly all actives have a fitted effect of over 20% in size; further: potency means the concentration at half of the fitted maximal effect)
How it was run: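 Cells: HepG2, 2,000/well, attached overnight. Compound 1 hr, 37 C/5% CO2. +m-MPI dye, +CellTiter-Glo 30 min RT. Readout: luminescence (ATP).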

[6] = qHTS assay to test for compound auto fluorescence at 590 nm (red) in HepG2 cells (AID 720674)
How it was run: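 Compound auto-fluorescence is scored relative to Rose Bengal sodium, measured at 540/590 nm in live HepG2 cultures after 1 hr compound contact (37 C, 5% CO2).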

[7] = qHTS assay to test for compound auto fluorescence at 535 nm (green) in HepG2 cells (AID 720675)
[8] = qHTS assay to test for compound auto fluorescence at 460 nm (blue) in HEK293 cells (AID 720678)
How it was run: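 Blue read-out at excitation 405 nm and emission 460 nm follows overnight compound exposure of HEK293 cells at 37C in 5% CO2. Activity is given as auto fluorescence equivalency to triamterene.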

[9] = qHTS assay to test for compound auto fluorescence at 590 nm (red) in HEK293 cells (AID 720679)
How it was run: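 Red channel, Ex/Em 540/590nm; signal expressed as equivalency to Rose Bengal sodium. HEK293, 2,000 cells/well, 10% dialyzed FBS; 23 nL compound pinned after 4-5 hr attachment; overnight 37C/5% CO2 before reading.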

[10] = qHTS assay to test for compound auto fluorescence at 535 nm (green) in HEK293 cells (AID 720680)
[11] = qHTS assay to test for compound auto fluorescence at 460 nm (blue) in HEK293 cell free culture (AID 720681)
How it was run: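 Test compounds were pinned into cell-free culture medium (DMEM with 10% FBS) and fluorescence was read directly at Ex/Em 405/460 nm. Signals were expressed as fluorescence equivalents of triamterene, with DMSO vehicle as control.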

[12] = qHTS assay to test for compound auto fluorescence at 535 nm (green) in HEK293 cell free culture (AID 720682)
How it was run: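 Compounds were pin-transferred into cell-free DMEM with 10% FBS, and green fluorescence was read at excitation 485 nm and emission 535 nm. Intensities were expressed as fluorescein-equivalent values.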

[13] = qHTS assay to test for compound auto fluorescence at 590 nm (red) in HEK293 cell free culture (AID 720683)
How it was run: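 Tox21 10K library compounds were pinned into cell-free DMEM with 10% FBS and fluorescence was read at excitation 540 nm. Activity is expressed as Rose Bengal sodium equivalency.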

[14] = qHTS assay to test for compound auto fluorescence at 535 nm (green) in HepG2 cell free culture (AID 720686)
[15] = qHTS assay to test for compound auto fluorescence at 460 nm (blue) in HepG2 cells (AID 720687)
How it was run: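 Cells (2,000/well in MEM with 10% FBS) attached overnight at 37 C, then were exposed to compound or DMSO for 1 hr at 37 C, 5% CO2. Fluorescence read at Ex/Em 405/460 nm, expressed as triamterene-equivalent signal.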

[16] = qHTS assay to test for compound auto fluorescence at 460 nm (blue) in HepG2 cell free culture (AID 720685)
How it was run: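 Compound (23 nL) or DMSO pinned into cell-free MEM with 10% FBS; blue fluorescence read at 405/460 nm excitation/emission, expressed as auto-fluorescence equivalency to triamterene.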

[17] = biological target: Glucocorticoid receptor (Homo sapiens) (UniProt P04150); assay: qHTS assay to identify small molecule agonists of the glucocorticoid receptor (GR) signaling pathway (AID 720691; active means well fitted activation curve with a large enough effect in the signal ratio in the repeat runs, not every such curve was filed as active; inconclusive means weak or mixed curves, or effect the other way; inactive means no such curve, though single readings can be large or run the other way; the % refers to the signal ratio; further: potency means the concentration at half of the fitted maximal effect)
How it was run: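 Fluorescence intensity from LiveBLAzer B/G FRET substrate (2 h, room temperature) reports beta-lactamase expression driven by the glucocorticoid response element in GR-bla HeLa cells after 18 h compound exposure at 37 C.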

[18] = biological target: Glucocorticoid receptor (Homo sapiens) (UniProt P04150); assay: qHTS assay to identify small molecule antagonists of the glucocorticoid receptor (GR) signaling pathway (AID 720692; active means well fitted inhibition curve with a large enough effect in the signal ratio in the repeat runs, not every such curve was filed as active; inconclusive means weak or mixed curves, or effect the other way; inactive means no such curve, though single readings can be large or run the other way; the % refers to the signal ratio; further: potency means the concentration at half of the fitted maximal effect)
How it was run: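 HeLa GR-bla cells; cmpd + dex 5 nM final, 18 h 37 C; LiveBLAzer B/G FRET substrate 2 h RT; fluorescence intensity read. Antagonist mode, qHTS.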

[19] = qHTS assay to test for compound auto fluorescence at 590 nm (red) in HepG2 cell free culture (AID 720684)
How it was run: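 Red fluorescence (540 nm excitation, 590 nm emission) was measured after compound transfer into cell-free MEM supplemented with 10% FBS. Values are equivalencies against Rose Bengal sodium.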

[20] = qHTS assay for small molecule disruptors of the mitochondrial membrane potential (AID 720635); further: potency means the concentration at half of the fitted maximal effect
How it was run: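 HepG2 cells (2,000/well) attached overnight at 37C, then took compound for 1 hr at 37C, 5% CO2. Mito-MPS dye was added for 30 min; fluorescence was read at 490/535 nm (monomers) and 540/590 nm (aggregates).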

Measured: Potency

Sequence of Glucocorticoid receptor (Homo sapiens) (P04150 whole entry, looked up): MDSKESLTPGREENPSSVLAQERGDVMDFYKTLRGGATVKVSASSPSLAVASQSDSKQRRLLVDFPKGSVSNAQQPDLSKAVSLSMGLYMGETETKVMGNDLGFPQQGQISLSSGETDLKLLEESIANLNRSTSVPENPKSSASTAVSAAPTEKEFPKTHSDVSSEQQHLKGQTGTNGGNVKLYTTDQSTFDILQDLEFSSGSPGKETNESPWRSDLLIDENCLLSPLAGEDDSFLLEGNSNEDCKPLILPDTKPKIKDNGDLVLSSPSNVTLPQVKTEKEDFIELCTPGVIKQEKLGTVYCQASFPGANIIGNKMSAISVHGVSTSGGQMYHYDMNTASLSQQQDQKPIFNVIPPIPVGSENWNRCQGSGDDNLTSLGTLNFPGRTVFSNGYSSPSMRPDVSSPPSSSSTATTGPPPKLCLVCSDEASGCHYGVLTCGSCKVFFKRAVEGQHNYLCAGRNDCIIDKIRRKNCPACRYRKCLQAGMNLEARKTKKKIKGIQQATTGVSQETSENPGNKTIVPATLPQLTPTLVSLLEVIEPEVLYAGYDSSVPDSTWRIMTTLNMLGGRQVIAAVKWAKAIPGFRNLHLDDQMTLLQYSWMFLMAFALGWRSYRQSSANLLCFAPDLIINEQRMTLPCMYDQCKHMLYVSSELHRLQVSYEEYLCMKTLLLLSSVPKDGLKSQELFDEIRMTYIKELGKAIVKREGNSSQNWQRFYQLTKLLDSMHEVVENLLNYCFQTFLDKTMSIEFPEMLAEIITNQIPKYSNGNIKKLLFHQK

c1cnccn1
not listed: [16] | [17] | [18] | [19] | [20]
inactive: all other assays above

CCC(=O)C(=O)CC
not listed: [17] | [18] | [19] | [20]
inactive: all other assays above

O=C(O)c1cc(=O)c2ccccc2o1
not listed: [14] | [15] | [19] | [20]
inactive: all other assays above

FC(F)(F)c1cccc(Cl)c1
not listed: [19] | [20]
inactive: all other assays above

CCCCCC(C)OC(=O)COc1ccc(Cl)c2cccnc12 (stereo unspecified)
not listed: [9] | [18] | [19] | [20]
inactive: all other assays above

NC(=O)c1cccc([N+](=O)[O-])c1
not listed: [15] | [19] | [20]
inactive: all other assays above

O=C(O)c1cc(N=Nc2ccc([N+](=O)[O-])cc2)ccc1O
active: [2] 15.1 µM | [4] 53.5 µM | [18] 27 µM
not listed: [5] | [9] | [14] | [17] | [19] | [20]
inactive: all other assays above

CC(C)(c1cc(Br)c(OCC(Br)CBr)c(Br)c1)c1cc(Br)c(OCC(Br)CBr)c(Br)c1 (stereo unspecified)
not listed: [5] | [9] | [20]
inactive: all other assays above

C=CCCC(=O)/C=C/C1C(C)=CCCC1(C)C (stereo unspecified)
active: [20] 61.1 µM
not listed: [1]
inactive: all other assays above

C=CC(=O)Nc1cc2c(Nc3ccc(F)c(Cl)c3)ncnc2cc1OCCCN1CCOCC1
active: [1] 11.9 µM | [3] 29.8 µM | [4] 10.6 µM | [18] 3.01 µM
not listed: [2] | [16] | [20]
inactive: all other assays above

C=C(CC)C(=O)c1ccc(OCC(=O)O)c(Cl)c1Cl
active: [1] 11.9 µM and 9.62 µM
not listed: [3] | [18] | [19] | [20]
inactive: all other assays above

Cc1cc(-n2nc3ccc(Cl)cc3n2)c(O)c(C(C)(C)C)c1
not listed: [1]
inactive: all other assays above

COC(=O)c1ccccc1OC
not listed: [1] | [18]
inactive: all other assays above

Cc1c2ccccc2c(C)c2c1ccc1ccccc12
active: [1] 30.3 µM and 54.5 µM | [5] 12.1 µM | [20] 5.39 µM and 24.3 µM | [17] 3.85 µM and 54.9 µM [inconclusive]
not listed: [3] | [18]
inactive: all other assays above
